Activity calls are given as the source filed them. Rule for the calls: active = hit-call score of the fitted dose curve at least 0.9, where 1 is the maximum; inactive = score below 0.9.

The term AC50 denotes the concentration at which the activity in the assay is half-maximal.

The nature of the test: ATG_GLI_CIS: Attagene CIS-FACTORIAL HepG2 Assay for human Zinc Finger Protein GLI1 (AID 2282945). Particulars: HepG2, Attagene cis-factorial reporter mRNA, GLI element; actives raise or lower the signal. The procedure: ATG_CIS is a cell-based, multiplexed-readout assay that uses HepG2, a human liver cell line, with measurements taken at 24 hours after chemical dosing in a 24-well plate.ATG_GLI_CIS is one of 52 assay component(s) measured or calculated from the ATG_CIS assay. It is designed to make measurements of mRNA induction, a form of inducible reporter, as detected with fluorescence intensity signals by Reverse transcription polymerase chain reaction (RT-PCR) and Capillary electrophoresis technology.Data from the assay component ATG_GLI_CIS was analyzed into 1 assay endpoint. This assay endpoint, ATG_GLI_CIS, was analyzed with bidirectional fitting relative to DMSO as the negative control and baseline of activity. Using a type of inducible reporter, measures of mRNA for gain or loss-of-signal activity can be used to understand the reporter gene at the transcription factor-level as they relate to the gene GLI1. Furthermore, this assay endpoint can be referred to as a primary readout, because this assay has produced multiple assay endpoints where this one serves a reporter gene function. To generalize the intended target to other relatable targets, this assay endpoint is annotated to the dna binding intended target family, where the subfamily is zinc finger.
Human liver HepG2 cells are transiently transfected with multiple reporter transcription units (MRTUs) in 6-well plates using FuGene 6 reagent (Roche; 3 ml FuGene/1 mg DNA). The MRTU constructs are regulated by a cis-regulating element (promoter). […] A major difference between the CIS and TRANS system is that in CIS activities of endogenous TFs are measured, whereas the TRANS assay evaluates changes in activities of exogenous, chimeric NR-Gal4 proteins. […] At the end of 24 hour incubation, total RNA was isolated using TriZol reagent (Invitrogen). The isolated RNA is then reverse-transcribed using oligo(dT) primer and Mo-MLV reverse transcriptase (Invitrogen) with DNAse I (Ambion) treatment for 30 min. The one-tenth of the produced cDNA was amplified by PCR using Taq DNA polymerase (Invitrogen) and two reporter sequence-specific primers. The PCR products were fluorescently labeled by primer extension with 6-arboxyfluorescein (6-FAM) 5'-labeled reporter sequence-specific primer (2 min at 95 C, 20 s at 68 C and 10 min at 72 C) and these products were digested with 5U of HpaI (New England Biolabs) for 2h at 37 C. The fragments were purified using Qiaquick PCR columns (Qiagen), analyzed on an ABI 3130xL genetic analyzer (Applied Biosystems) with peak positions identified by using a set of X-rhodamine (ROX)-labeled MapMarker1000 molecular weight standards (BioVentures). The raw capillary electrophoresis data was processed using Attagraph software (Attagene).
For `Nc1c(Cl)cc(Cl)cc1[N+](=O)[O-]`, the outcome was inactive. On the same count and under the same terms, the same measure for `CC=Cc1ccc(OCC)c(O)c1`: “inactive”.

For the molecule `N#Cc1cscn1`, the molecule was called inactive. The same measure, in the same setting: the result for `COC(C)(C)CCCC(C)CC=O` (stereo not given) reads “inactive”; that for `COc1ccc(CCN2CCC(Nc3nc4ccccc4n3Cc3ccc(F)cc3)CC2)cc1`, “inactive”; that for `NCCNc1cccc2ccccc12`, “inactive”. Still for that read-out and setting: the result for `CCCCCCCCCCCCN1CCCCCC1=O` reads “inactive”.

Regarding `O=C(O)CCCCCCCCC(=O)O`, the outcome was inactive. Same read-out and setting: the same measure for `Nc1ccc2cc(S(=O)(=O)O)cc(O)c2c1N=Nc1ccccc1C(F)(F)F`: “inactive”; for `Cc1ncc([N+](=O)[O-])n1CCO`: “inactive”; for `Nc1ccc2c(O)cc(S(=O)(=O)O)cc2c1`: “inactive”. On the same count and under the same terms, the same measure for `O=C(O)c1cc(C(=O)O)cc([N+](=O)[O-])c1`: “inactive”; for `CCCCCCCCCCCC(=O)OCC(O)CO` (stereo not given): “inactive”. Consider `CC(C)OCCO`, for which the molecule was called inactive. On the same count and under the same terms, the same measure for `NCc1ccco1`: “inactive”; for `CCCC(=O)c1ccccc1`: “inactive”.

In the case of `CCCCCCC(=O)c1ccccc1`, the result was inactive. Same read-out and setting: the same measure for `C=C(CC(=O)O)C(=O)O`: “inactive”; for `FC(F)(F)COCC(F)(F)F`: “inactive”. Same read-out and setting: the same measure for `CCCC1O[C@@H]2C[C@H]3[C@@H]4CCC5=CC(=O)C=C[C@]5(C)[C@H]4[C@@H](O)C[C@]3(C)[C@]2(C(=O)CO)O1` (stereo not given in full): “inactive”; for `CC1(C)C(=O)N(Cl)C(=O)N1Br`: “inactive”; for `CCCCCCOCCOCCO`: “inactive”. With `CC(C)C[C@H](NC(=O)OCC1c2ccccc2-c2ccccc21)C(=O)O`, the result was inactive. The same measure, in the same setting: the result for `CC(C=O)Cc1ccc(C(C)(C)C)cc1` (stereo not given) reads “inactive”; that for `NC1CCCCC1N` (stereo not given), “inactive”.

In the case of `COCCOC(=O)c1ccccc1C(=O)OCCOC`, the call was inactive. Same read-out and setting: the same measure for `CCCCCCCCCCCC(=O)OC[C@@H](O)[C@H]1OC[C@H](O)[C@H]1O`: “inactive”; for `CCc1cc(C(C)(C)C)c(O)c(C(C)(C)C)c1`: “inactive”; for `C=CCOC(=O)CCCCCC`: “inactive”. For `C1CCCCC1`, the result was inactive. Still for that read-out and setting: the same measure for `C#CC(C)N(C)C(=O)Nc1ccc(Cl)cc1` (stereo not given): “inactive”. Regarding `CCCCOCC`, the molecule was called inactive.

Regarding `CCCCC(CC)COC(=O)c1ccc(O)cc1` (stereo not given), the molecule was classed as inactive.

Turning to `CCNCCO`, the outcome was inactive.

On to `CCOc1ccccc1O`, for which the call was inactive.

With `c1ccc(CN(Cc2ccccc2)Cc2ccccc2)cc1`, the AC50 was 100 µM (active). In the case of `CC(C)Nc1nc(N)nc(Cl)n1`, the result was inactive.

Consider `Cc1ccc(C)o1`, for which the outcome was inactive. Same read-out and setting: the result for `CC(C)=CCCC(C)CC(=O)O` (stereo not given) reads “inactive”; that for `OCCCCC(O)CO` (stereo not given), “inactive”.

The values are drawn from PubChem BioAssay (EPA / NIEHS).
